Data taken from PubChem BioAssay.
“And” between values parts separate entries of the source, which are not always exact repeats. Identical values can stand only once. The source made the active and inactive calls.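 Rule for the calls, unless noted: active = inhibition at or above 50% relative to wild type and mutant plate controls; inactive = inhibition below 50%.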

Columns and labels:
[1] = inhibitors of TNFa-induced NFkB p65 translocation, primary screen, imaging, HUVEC, MLSMR starter and 10KST1 sets (AID 438;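 active = inhibition above 20% together with a positive visual image hit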;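 note: compound added about 3h40 before a 20 min TNFalpha stimulation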;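 for inhibition: signal is the nuclear over cytoplasmic p65 intensity ratio per well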); conditions: HUVEC TNFa-induced p65 nuclear translocation; cell count: measured here: nuclei count (cytotoxicity indicator), at 2.08 µM; inhibition: at 2 µM, stronger effect = higher value, 0% TNFa-plus-vehicle, 100% no-TNFa wells
[2] = inhibitors of mutant huntingtin aggregation, primary screen, imaging, exon1htt(103Q)mCFP cells, high-content imaging (AID 483;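 active = visual image review flags a hit and inhibition of aggregation exceeds 20%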;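 note: compound exposure lasted 3 days before fixation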;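 for nuclei count: percent of the per-plate median nuclei count of sample wells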); conditions: exon1htt(103Q)mCFP cell line, aggregate imaging, at 2 µM; inhibition of aggregation: stronger effect = higher value; nuclei count: measured here: cell count, toxicity
[3] = inhibitors of E-selectin induction by TNFa, primary screen, imaging, HUVEC, immunofluorescence, MLSMR starter and 10KST1 sets (AID 487;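 active = visually confirmed hit in the image check and inhibition above 20%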;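 for inhibition: signal is fraction of cell area covered by stained E-selectin grains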;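 for nuclei count: 100% = median nuclei count of all wells on the same plate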); conditions: HUVEC TNFalpha-induced E-selectin immunofluorescence imaging, at 2 µM; inhibition: stronger effect = higher value; nuclei count: measured here: cell number, toxicity
[4] = DUSP6 inhibitors restoring Erk phosphorylation by chemical complementation, primary imaging in DUSP6-transfected HeLa (AID 609;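 active = compounds giving at least 50% inhibition in the cell-based MKP-3 phosphatase rescue imaging test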;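 for inhibition: phospho-Erk level distribution per well compared with pooled transfected vehicle control wells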); conditions: HeLa MKP-3 transfected, phospho-Erk imaging KS statistic, at 10 µM, cells stimulated with TPA for 15 min
[5] = target: Dual specificity protein phosphatase 6 (Homo sapiens) (UniProt Q16828); assay: as above; conditions: HeLa MKP-3 transfected, phospho-Erk imaging KS statistic; at 10 µM; stronger effect = higher value; cells stimulated with TPA for 15 min
[6] = target: Voltage-gated potassium channel subunit beta-2 (Rattus norvegicus) (UniProt P62483); assay: KvBeta enzyme negative modulators, primary screen, biochemical, NADPH fluorescence (AID 622;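 active = fluorescence slope higher than the sample average by over 3 SD, cut at about -0.22 in these data, passing the limit was not always enough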;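 note: slope of raw intensity against log time taken from 70 to 1610 s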); conditions: recombinant KvBeta, 4-cyanobenzaldehyde reduction, at 10 µM, stronger effect = higher value
[7] = target: Voltage-gated potassium channel subunit beta-2 (Rattus norvegicus) (UniProt P62483); assay: KvBeta positive modulators, primary screen, biochemical, NADPH fluorescence (AID 623;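 active = NADPH fluorescence slope more negative than the mean of all samples by about 3 SD, 99.7% confidence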;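 note: fluorescence intensity change per second fitted from 20 to 320 s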); conditions: Recombinant KvBeta, NADPH fluorescence decrease slope, 10 min; at 10 µM; stronger effect = lower value
[8] = target: Alpha-2C adrenergic receptor (Homo sapiens) (UniProt P18825); assay: modulators of alpha2C/GIRK thallium flux, primary screen, cell-based, HEK293 alpha2C/GIRK1/2 (AID 624;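 active = fluorescence slope after compound addition differing from the mean of all screened samples at 99.7% confidence, in either direction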;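 note: slope of fluorescence ratio to pre-addition baseline per second over 15 to 24 s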); conditions: thallium flux BTC fluorescence, at 10 µM, actives lie on both sides
[9] = inhibitors of larval lipid processing in zebrafish, primary screen, whole organism, PED6 fluorescence, gall bladder and intestine (AID 686;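 active = a full or partial loss of lipid-probe fluorescence in the fish gall bladder, intestine or both, judged by eye; inactive = no fluorescence loss, or compound toxic to the fish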;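 note: larvae 5 to 7 days old with five fish per well; signal comes from phospholipase A2 cleavage of quenched PED6 carried via bile; overnight exposure to compound and PED6 before scoring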); conditions: Zebrafish larvae PED6 lipid processing, fluorescence scoring; screened at 20 µM (by protocol)
[10] = inhibitors of Chlamydomonas gravitaxis, primary screen, whole organism, Chlamydomonas reinhardtii, WT vs cilia-less mutant, absorbance, 96-well (AID 463189); conditions: OD600 absorbance, 2 days, at 10 µM, stronger effect = higher value;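 note: 0% = wild type cc124 cells in DMSO and 100% = ciliumless bld1 mutant cells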
[11] = inhibitors of Sendai virus-induced IRF3 signaling, primary screen, TLR/RLR signaling modifier project, cell-based, Sendai virus stimulus, luciferase, 10K MLSCN set (AID 602276;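 active = inhibition at or above 50% at 10 µM; inactive = inhibition below 50%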;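 note: firefly luciferase from ISG56 promoter only with Renilla not read in this screen; 0% = Sendai virus plus DMSO and 100% = medium plus DMSO without virus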); conditions: HEK293 RL24 IRF3 luciferase reporter, at 10 µM, stronger effect = higher value
[12] = inhibitors of poly I:C-induced TLR3 signaling, primary screen, cell-based, poly I:C stimulus, luciferase, 10K MLSCN set (AID 602277;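 active = inhibition of the reporter signal at or above 50%; inactive = inhibition below 50%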); conditions: HEK293-TLR3 RL24 IRF3 luciferase reporter, at 10 µM, stronger effect = higher value
[13] = measured here: cell density z-score
[14] = measured here: nuclear c-Myc green intensity z-score
[15] = measured here: nuclear pErk red intensity z-score, stronger effect = higher value

Dual specificity protein phosphatase 6 (Homo sapiens), sequence (Q16828 whole entry, looked up): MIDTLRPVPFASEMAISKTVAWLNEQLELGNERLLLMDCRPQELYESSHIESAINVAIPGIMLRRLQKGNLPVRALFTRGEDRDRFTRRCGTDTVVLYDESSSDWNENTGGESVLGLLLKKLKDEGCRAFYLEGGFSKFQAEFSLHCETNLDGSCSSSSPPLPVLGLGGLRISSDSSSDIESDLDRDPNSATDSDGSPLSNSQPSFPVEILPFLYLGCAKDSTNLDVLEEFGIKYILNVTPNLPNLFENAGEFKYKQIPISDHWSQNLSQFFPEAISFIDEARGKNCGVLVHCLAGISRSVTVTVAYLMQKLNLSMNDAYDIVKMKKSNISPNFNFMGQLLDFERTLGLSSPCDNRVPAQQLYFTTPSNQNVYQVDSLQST
Voltage-gated potassium channel subunit beta-2 (Rattus norvegicus), sequence (P62483 whole entry, looked up): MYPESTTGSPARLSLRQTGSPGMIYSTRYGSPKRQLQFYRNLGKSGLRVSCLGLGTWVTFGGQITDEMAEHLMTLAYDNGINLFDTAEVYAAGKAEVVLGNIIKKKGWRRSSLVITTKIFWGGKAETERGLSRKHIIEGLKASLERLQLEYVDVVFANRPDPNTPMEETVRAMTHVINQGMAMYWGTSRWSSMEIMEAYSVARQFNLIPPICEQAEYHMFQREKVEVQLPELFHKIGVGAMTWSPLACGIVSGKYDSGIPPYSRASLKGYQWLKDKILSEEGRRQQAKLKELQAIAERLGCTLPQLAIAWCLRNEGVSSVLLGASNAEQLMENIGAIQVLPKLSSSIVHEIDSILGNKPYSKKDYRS
Alpha-2C adrenergic receptor (Homo sapiens), sequence (P18825 whole entry, looked up): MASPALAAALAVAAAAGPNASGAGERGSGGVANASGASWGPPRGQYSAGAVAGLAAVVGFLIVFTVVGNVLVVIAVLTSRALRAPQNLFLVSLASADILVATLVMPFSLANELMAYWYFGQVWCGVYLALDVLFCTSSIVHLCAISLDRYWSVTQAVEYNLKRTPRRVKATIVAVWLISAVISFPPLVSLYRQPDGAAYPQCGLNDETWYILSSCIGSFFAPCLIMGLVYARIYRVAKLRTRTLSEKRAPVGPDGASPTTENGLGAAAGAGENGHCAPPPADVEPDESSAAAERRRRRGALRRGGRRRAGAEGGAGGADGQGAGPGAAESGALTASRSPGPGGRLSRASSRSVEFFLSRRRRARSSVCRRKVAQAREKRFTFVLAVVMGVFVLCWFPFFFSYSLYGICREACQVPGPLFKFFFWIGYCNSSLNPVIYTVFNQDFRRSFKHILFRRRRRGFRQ

Row | Structure (SMILES) | cell count [1] | inhibition [1] | inhibition of aggregation [2] | nuclei count [2] [%] | inhibition [3] | nuclei count [3] [%] | z-score [4, 13] | z-score [4, 14] | z-score [4, 15] | inhibition [5] | fluorescence slope [6] | NADPH fluorescence slope [7] | slope [8] | outcome [9] | inhibition [10] | inhibition [11] | inhibition [12]
1 | COC(=O)CCC(=O)CN | 462 | -0.2% (inactive) | 0.3% (inactive) | 95.2 | -32.6% (inactive) | 108 | -0.857 | 0.817 | -0.467 | 14.6% (inactive) | -0.446 (inactive) | -6.5e-05 (inactive) | 0.00417 (inactive) | inactive | -6.73% (inactive) | 5.54% (inactive) | 25.1% (inactive)
2 | Nc1nc(Cl)nc2c1ncn2[C@@H]1O[C@H](CO)[C@@H](O)[C@H]1O | 493 | -14.6% (inactive) | 16.9% (inactive) | 88.7 | -20.3% (inactive) | 117 | 0.919 | 0.297 | -0.425 | 7.39% (inactive) | -0.439 (inactive) | 2.4e-05 (inactive) | 0.00614 (inactive) | inactive | 13% (inactive) | 16.8% (inactive) | 39% (inactive)
3 | CCOc1nc(-c2ccncc2)nc2ccccc12 | 416 | 5.6% (inactive) | -55% (inactive) | 13.3 | -66.1% (inactive) | 116 | -2.21 | -0.624 | 0.47 | 4.25% (inactive) | -0.322 (inactive) | 3e-05 (inactive) | 0.00435 (inactive) | inactive | 39.6% (inactive) | 13.1% (inactive) | 16.5% (inactive)
4 | COc1ccc(NS(=O)(=O)c2ccc(N)cc2)nn1 | 634 | -10.4% (inactive) | -19.4% (inactive) | 99.2 | -67.7% (inactive) | 114 | -2.14 | -1.5 | 2.96 | 3.45% (inactive) | -0.412 (inactive) | 5.7e-06 (inactive) | 0.00455 (inactive) | inactive | 15% (inactive) | 15.8% (inactive) | 27.8% (inactive)
5 | Cc1cc(C)n(CC(=O)n2c3c(c4ccccc42)CCCC3)n1 | 515 | -6.5% (inactive) | 13.5% (inactive) | 99.3 | -92.5% (inactive) | 130 | -0.283 | 1.41 | 0.335 | -1.98% (inactive) | -0.53 (inactive) | -3.4e-05 (inactive) | 0.0062 (inactive) | inactive | -0.753% (inactive) | -7.05% (inactive) | 1.75% (inactive)
6 | CCOC(=O)CCC(=O)O[C@H]1[C@H](O[C@@H]2[C@@H](C)[C@H](O[C@H]3C[C@@](C)(OC)[C@@H](O)[C@H](C)O3)[C@@H](C)C(=O)O[C@H](CC)[C@@](C)(O)[C@H](O)[C@@H](C)C(=O)[C@H](C)C[C@@]2(C)O)O[C@H](C)C[C@@H]1N(C)C | 569 | -5.3% (inactive) | 0.8% (inactive) | 105 | -62.2% (inactive) | 115 | -0.734 | -0.933 | 0.00972 | -4.44% (inactive) | -0.495 (inactive) | -5.4e-05 (inactive) | 0.0056 (inactive) | inactive | 64.6% (active) | 20.3% (inactive) | 31.3% (inactive)
7 | O/N=C/c1ccc(OCC(O)COc2ccc(/C=N/O)cc2)cc1 | 678 | 3.9% (inactive) | 8.1% (inactive) | 104 | -37.7% (inactive) | 114 | 0.736 | -0.218 | -0.78 | -8.59% (inactive) | -0.33 (inactive) | -1e-05 (inactive) | 0.00891 (inactive) | inactive | 13.7% (inactive) | -3.4% (inactive) | -9.91% (inactive)
8 | Cc1cc(C)nc(NC(=O)c2ccc(OC(C)C)cc2)n1 | 520 | -2.7% (inactive) | -1.7% (inactive) | 110 | -53% (inactive) | 123 | 0.524 | 1.41 | -0.231 | 17% (inactive) | -0.449 (inactive) | -4.9e-05 (inactive) | 0.00572 (inactive) | inactive | -2.45% (inactive) | -1.16% (inactive) | -12.9% (inactive)
9 | COc1ccccc1N1CCN(CC(O)COc2cccc3ccccc23)CC1 (configuration not stated) | 617 | -3.6% (inactive) | -18.7% (inactive) | 108 | -26.2% (inactive) | 107 | 0.673 | -1.31 | -2.39 | 8% (inactive) | -0.431 (inactive) | -7.7e-05 (inactive) | 0.00349 (inactive) | inactive | 7.05% (inactive) and 42.9% (inactive) | 16.5% (inactive) | 36.9% (inactive)
10 | Nc1ncnc2c1ncn2[C@@H]1O[C@H](CO)[C@@H](O)[C@H]1O | 562 | -1.7% (inactive) | -15.3% (inactive) | 101 | -40.5% (inactive) | 128 | 0.315 | -0.14 | 0.779 | -12.3% (inactive) | -0.453 (inactive) | -3.6e-05 (inactive) | 0.00542 (inactive) | inactive | -7.15% (inactive) | 11.2% (inactive) | 25.6% (inactive)
11 | C=CCn1cnc2c(c1=O)c1nc3ccccc3nc1n2-c1ccc(C)cc1 | 548 | -5.7% (inactive) | -8.4% (inactive) | 100 | -70.3% (inactive) | 132 | -0.575 | -1.45 | 1.52 | -2.07% (inactive) | -0.354 (inactive) | -6.7e-05 (inactive) | 0.00438 (inactive) | inactive | 15.4% (inactive) | 15.3% (inactive) | 10% (inactive)
12 | CCCCOc1ccc(-c2nnc(N)s2)cc1 | 634 | -17.7% (inactive) | -7.4% (inactive) | 104 | -23.7% (inactive) | 146 | -0.283 | 0.709 | 0.136 | -15% (inactive) | -0.405 (inactive) | -6.4e-05 (inactive) | 0.00759 (inactive) | inactive | 2.26% (inactive) | -42.6% (inactive) | -89.4% (inactive)
13 | CC(=Nc1ccc(C)c(C)c1)C1=C(O)CCC1=O | 616 | -14.9% (inactive) | 30.6% (inactive) | 87.4 | -30.7% (inactive) | 143 | 0.598 | -0.724 | 0.505 | 4.72% (inactive) | -0.423 (inactive) | -4.1e-05 (inactive) | 0.00609 (inactive) | inactive | 2.51% (inactive) | -16.6% (inactive) | -35.9% (inactive)
14 | O=C(O)CCCc1ccccc1 | 647 | 0.8% (inactive) | -15.5% (inactive) | 106 | -27.5% (inactive) | 112 | 0.592 | -1.18 | -0.707 | 8% (inactive) | -0.549 (inactive) | -3.8e-05 (inactive) | 0.0053 (inactive) | inactive | -5.1% (inactive) | -1.93% (inactive) | 7.07% (inactive)
15 | CC1(C)CC(=O)C=C(NCc2ccncc2)C1 | 623 | -5.3% (inactive) | -13.1% (inactive) | 100 | -98.8% (inactive) | 122 | 1.78 | -0.484 | -1.6 | 13.9% (inactive) | -0.497 (inactive) | -3.5e-05 (inactive) | 0.00534 (inactive) | inactive | -8.68% (inactive) | -0.503% (inactive) | 44.9% (inactive)
16 | CC(C)(S)[C@@H](N)C(=O)O | 657 | -4.4% (inactive) | -5.6% (inactive) | 105 | -120% (inactive) | 138 | 1.21 | -0.53 | -0.44 | 3.45% (inactive) | -0.482 (inactive) | -4.6e-05 (inactive) | 0.00423 (inactive) | inactive | -3.9% (inactive) | 22.7% (inactive) | 43.2% (inactive)
17 | O=C1CC(c2ccccc2)NC(=O)N1 (configuration not stated) | 692 | -11.2% (inactive) | 15.5% (inactive) | 100 | 23% (inactive) | 127 | -1.04 | -0.999 | 0.572 | 9.39% (inactive) | -0.454 (inactive) | -0.000279 (inactive) | 0.0044 (inactive) | inactive | -8.12% (inactive) | 11% (inactive) | 23.5% (inactive)
18 | Cc1cc(C)nc(NC2=NCC(=O)N2c2ccc(Cl)cc2)n1 | 641 | -3.3% (inactive) | -9.6% (inactive) | 111 | -78.7% (inactive) | 107 | 0.855 | 0.968 | -1.07 | 13.9% (inactive) | -0.492 (inactive) | -1.6e-05 (inactive) | 0.00625 (inactive) | inactive | -3.81% (inactive) | 15.2% (inactive) | 17.2% (inactive)
19 | O=C(O)CC1SC(=Nc2cccc(C(F)(F)F)c2)NC1=O (configuration not stated) | 447 | -2.2% (inactive) | 3.4% (inactive) | 95.3 | -42.6% (inactive) | 105 | -0.141 | 1.56 | 0.654 | 3.42% (inactive) | -0.448 (inactive) | 1.4e-05 (inactive) | 0.0048 (inactive) | inactive | 34.2% (inactive) | 19.6% (inactive) | 19.9% (inactive)
20 | CCOC(=O)c1[nH]c2ccccc2c1NC(=O)CCN1CCN(C(=O)OCC)CC1 | 626 | -1.9% (inactive) | -2.8% (inactive) | 104 | 1% (inactive) | 144 | -1.64 | 0.13 | 1.55 | -5.26% (inactive) | -0.344 (inactive) | -4.4e-05 (inactive) | 0.00527 (inactive) | inactive | -5.66% (inactive) | 14.7% (inactive) | 19.4% (inactive)
21 | CCOC(=O)[C@H](CCc1ccccc1)N[C@@H](C)C(=O)N1CCC[C@H]1C(=O)O | 512 | -1.7% (inactive) | -27.5% (inactive) | 76.9 | -7.9% (inactive) | 112 | 1.2 | 0.592 | -0.0475 | 11.3% (inactive) | -0.554 (inactive) | -1.6e-05 (inactive) | 0.00627 (inactive) | inactive | 34.1% (inactive) | 9.18% (inactive) | 28.5% (inactive)
